From PubChem BioAssay (NCI)
About 83,000 compounds went through this panel and 20% of them were active in at least one assay; those are over-represented in the sample as a whole.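 How to read the values: 0–100, growth inhibition (40 = 60% inhibited); 0, no net growth; -100 to 0, cell death (-40 = 40% of starting cells died; -100 = all dead).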 Unmarked numbers belong to inactive results. Calls of active or inactive are those of the source. Rule for the calls: active = growth percent below 10; inactive = the rest.

How the values were obtained:
Test in all cases: NCI-60 one-dose screen, 48 h (100 = growth as untreated, 0 = no growth, -100 = all killed)
Conditions in all cases: 10 µM unless noted
[1] = system: SK-MEL-2 melanoma
[2] = system: SN12C renal
[3] = system: UO-31 renal
[4] = system: TK-10 renal
[5] = system: ACHN renal
[6] = system: CAKI-1 renal
[7] = system: A498 renal
[8] = system: MOLT-4 leukemia
[9] = system: CCRF-CEM leukemia

## O=C(CCC(=O)OC1CCCC1)OC1CCCC1
[1]
  growth: 93.2%
[2]
  growth: 107%
[3]
  growth: 90.4%
[4]
  growth: 97.8%
[5]
  growth: 95%
[6]
  growth: 95.8%
[7]
  growth: 101%
[8]
  growth: 89.9%

## NCCSC(c1ccccc1)(c1ccccc1)c1ccccc1
[1]
  growth: 25.6%
[2]
  growth: 23.7%
[3]
  growth: 42.7%
[4]
  growth: 54.6%
[5]
  growth: 46.2%
[6]
  growth: 15.9%
[7]
  growth: 24.1%
[9]
  growth: 2.43% (active)
[8]
  growth: 3.39% (active)

## O=C(NCCCN1CCN(CCCNC(=O)C2CCCCC2)CC1)C1CCCCC1
[1]
  growth: 98%
[2]
  growth: 97.1%
[3]
  growth: 85.7%
[4]
  growth: 113%
[5]
  growth: 99.5%
[6]
  growth: 87.2%
[7]
  growth: 105%
[9]
  growth: 91.9%
[8]
  growth: 94.1%

## Cc1cccc(NC(=O)c2sc3nc4c(cc3c2N)CCC4)c1C
[1]
  growth: 26.3%
[2]
  growth: 41.2%
[3]
  growth: 43.4%
[4]
  growth: 35%
[5]
  growth: 48.4%
[6]
  growth: 30.5%
[7]
  growth: 8.64% (active)
[9]
  growth: 10.7%
[8]
  growth: 22.6%

## Cc1ccc(OCCn2c(C)nn(-c3ccc(Cl)cc3)c2=O)cc1
[1]
  growth: 146%
[2]
  growth: 105%
[3]
  growth: 83.9%
[4]
  growth: 131%
[5]
  growth: 103%
[6]
  growth: 93.7%
[7]
  growth: 117%
[9]
  growth: 99.9%
[8]
  growth: 111%

## Cc1nn(-c2ccc(Cl)cc2)c(=O)n1CCOc1ccccc1Cl
[1]
  growth: 126%
[2]
  growth: 93.6%
[3]
  growth: 94.9%
[4]
  growth: 108%
[5]
  growth: 78.9%
[6]
  growth: 85.7%
[7]
  growth: 103%
[9]
  growth: 86.4%
[8]
  growth: 97.2%

## Cc1ccc(Cn2c(-c3cccs3)nc3ccccc32)cc1
[1]
  growth: 101%
[2]
  growth: 98.6%
[3]
  growth: 59.5%
[4]
  growth: 89.8%
[5]
  growth: 86.4%
[6]
  growth: 86.3%
[7]
  growth: 80.2%
[9]
  growth: 90.3%
[8]
  growth: 93.2%

## Cc1ccc(C2=NN(c3ccc(S(N)(=O)=O)cc3)C(c3cn(-c4ccccc4)nc3-c3ccccc3)C2)cc1 (stereo not given)
[1]
  growth: 90%
[2]
  growth: 30.7%
[3]
  growth: 30.2%
[4]
  growth: 84.2%
[5]
  growth: 93%
[6]
  growth: 94.7%
[7]
  growth: -5.87% (active)
[9]
  growth: 40.3%
[8]
  growth: 18.7%

## c1ccn2nnnc2c1
[1]
  growth: 104%
[2]
  growth: 92.7%
[3]
  growth: 94.5%
[4]
  growth: 96.4%
[5]
  growth: 111%
[6]
  growth: 97.9%
[7]
  growth: 101%
[9]
  growth: 99.7%
[8]
  growth: 101%

## O=Nc1c(-c2c(O)[nH]c3ccc([N+](=O)[O-])cc23)[nH]c2ccc(O)cc12
[1]
  growth: -55% (active)
[2]
  growth: 23.7%
[3]
  growth: -1.14% (active)
[4]
  growth: 49.9%
[5]
  growth: -25.8% (active)
[6]
  growth: -14.3% (active)
[7]
  growth: -24.5% (active)
[9]
  growth: 0.486% (active)
[8]
  growth: 2.17% (active)

## COc1cc(CNC(=O)CSc2nc3ccccc3c(=O)n2Cc2cc(OC)c(OC)c(OC)c2)cc(OC)c1OC
[1]
  growth: 95.9%
[2]
  growth: 96.6%
[3]
  growth: 72.5%
[4]
  growth: 99.7%
[5]
  growth: 98.1%
[6]
  growth: 98.5%
[7]
  growth: 88.4%
[9]
  growth: 96.2%
[8]
  growth: 92.7%

## O=C(CCCn1c(=O)c2sc3ccccc3c2n2nnc(-c3ccccc3)c12)NCCc1cnc[nH]1
[1]
  growth: -49.2% (active)
[2]
  growth: -78% (active)
[3]
  growth: -79.3% (active)
[4]
  growth: -62.4% (active)
[5]
  growth: -37.9% (active)
[6]
  growth: 14.9%
[7]
  growth: 95.6%
[9]
  growth: 42.6%
[8]
  growth: 73.3%

## N#Cc1ncc(-c2ccc(F)c(F)c2F)c(NC2CCCCCC2)n1
[1]
  growth: 95.8%
[2]
  growth: 78.2%
[3]
  growth: 68.9%
[4]
  growth: 91.5%
[5]
  growth: 84.7%
[6]
  growth: 79%
[7]
  growth: 124%
[9]
  growth: 33.4%
[8]
  growth: 68.1%

## CCC(=O)Oc1cc(/C=C/C(=O)O[C@H]2C[C@H]3CN4CCc5c([nH]c6cc(OC)ccc56)[C@@H]4C[C@@H]3[C@@H](C(=O)OC)[C@@H]2OC)ccc1OC
[1]
  growth: 101%
[2]
  growth: 55.9%
[3]
  growth: 40.9%
[4]
  growth: 75.2%
[5]
  growth: 46.2%
[6]
  growth: 45.6%
[7]
  growth: 5.24% (active)
[9]
  growth: 38.1%
[8]
  growth: 50.8%

## CC(=O)Nc1ccc(S(=O)(=O)NC(CCC(=O)Nc2ccc(Cl)cc2)C(=O)O)cc1 (stereo not given)
[1]
  growth: 107%
[2]
  growth: 102%
[3]
  growth: 62.1%
[4]
  growth: 95.8%
[5]
  growth: 75.7%
[6]
  growth: 83%
[7]
  growth: 58.3%
[9]
  growth: 88%
[8]
  growth: 110%

## C=C1C(=O)O[C@H]2[C@H](O)[C@@H](C)CCC/C(C)=C/CC[C@@]3(C)O[C@@H]3C[C@@H]12
[1]
  growth: 90.4%
[2]
  growth: 91.2%
[3]
  growth: 77.4%
[4]
  growth: 81%
[5]
  growth: 96%
[6]
  growth: 74.8%
[7]
  growth: 91.8%
[9]
  growth: 79.5%
[8]
  growth: 78.6%

## CCOC(=O)[C@H](CSSc1ncnc2cc[nH]c12)NC(=O)[C@@H](C)c1ccc2cc(OC)ccc2c1
[1]
  growth: 23%
[2]
  growth: 29.8%
[3]
  growth: 13.4%
[4]
  growth: 13.8%
[5]
  growth: 24.9%
[6]
  growth: 16%
[7]
  growth: 49.9%
[9]
  growth: 12.7%
[8]
  growth: 3.42% (active)

## CC1=NN2C(=NC3=C(CCC/C3=C\c3ccc(Cl)cc3)C2c2ccc(Cl)cc2)S1 (stereo not given)
[1]
  growth: 86.3%
[2]
  growth: 102%
[3]
  growth: 86.1%
[4]
  growth: 111%
[5]
  growth: 98.2%
[6]
  growth: 99.9%
[7]
  growth: 87.6%
[9]
  growth: 84.7%
[8]
  growth: 72.9%

## CC(=O)Nc1nc(C(=O)N2N=C(C)/C(=C/c3ccccc3)C2=O)cs1
[1]
  growth: 94.6%
[2]
  growth: 109%
[3]
  growth: 80.9%
[4]
  growth: 107%
[5]
  growth: 99.9%
[6]
  growth: 98.9%
[7]
  growth: 120%
[9]
  growth: 98.7%
[8]
  growth: 95.8%

## COc1ccc(S(=O)(=O)N2CCN(c3cc4c(cc3F)c(=O)c(C(=O)O)cn4C3CC3)CC2)c(OC)c1
[1]
  growth: 105%
[2]
  growth: 90.7%
[3]
  growth: 53.2%
[4]
  growth: 96.8%
[5]
  growth: 94.9%
[6]
  growth: 81.8%
[7]
  growth: 75.1%
[9]
  growth: 86.5%
[8]
  growth: 69.3%

## COc1ccc(NC(=O)CSc2nc3ccccc3c(=O)n2Cc2cc(OC)c(OC)c(OC)c2)cc1
[1]
  growth: 93%
[2]
  growth: 79.6%
[3]
  growth: 73.5%
[4]
  growth: 96.5%
[5]
  growth: 80.6%
[6]
  growth: 95.6%
[7]
  growth: 87.1%
[9]
  growth: 90.1%
[8]
  growth: 68.8%

## Nc1c(C(=O)Nc2c(Cl)cccc2Cl)sc2nc3c(cc12)CCCCC3
[1]
  growth: 62.8%
[2]
  growth: 61.7%
[3]
  growth: 63.9%
[4]
  growth: 69%
[5]
  growth: 58.5%
[6]
  growth: 69.4%
[7]
  growth: 30%
[9]
  growth: 43.7%
[8]
  growth: 54.4%

## O=S(=O)(c1ccccc1)n1ccc(-c2ccc3c(c2)CCO3)n1
[1]
  growth: 86.5%
[2]
  growth: 67.9%
[3]
  growth: 51%
[4]
  growth: 76.2%
[5]
  growth: 78.4%
[6]
  growth: 75.3%
[7]
  growth: 71.2%
[9]
  growth: 76.7%
[8]
  growth: 85.6%

## O=C(COc1ccccc1)N1N=C(c2ccc(Cl)cc2)CC1c1c[nH]c2ccccc12 (stereo not given)
[1]
  growth: 85.3%
[2]
  growth: 62.7%
[3]
  growth: 25.7%
[4]
  growth: 93.6%
[5]
  growth: 60.8%
[6]
  growth: 46%
[7]
  growth: 72.1%
[9]
  growth: 11.3%
[8]
  growth: -8.31% (active)

## Cc1ccc(S(=O)(=O)OC2COCOC2C(OS(=O)(=O)c2ccc(C)cc2)C2OCOCC2OS(=O)(=O)c2ccc(C)cc2)cc1 (stereo not given)
[1]
  growth: 104%
[2]
  growth: 91.3%
[3]
  growth: 95.8%
[4]
  growth: 101%
[5]
  growth: 105%
[6]
  growth: 105%
[7]
  growth: 95.9%
[9]
  growth: 100%
[8]
  growth: 90.1%

## COc1cc(C2C=C(C)N=C3SC(C)=NN32)cc(OC)c1OC (stereo not given)
[1]
  growth: 107%
[2]
  growth: 109%
[3]
  growth: 72%
[4]
  growth: 102%
[5]
  growth: 103%
[6]
  growth: 103%
[7]
  growth: 81.8%
[9]
  growth: 91.8%
[8]
  growth: 92.8%

## CNC(C)=O
[1]
  growth: 104%
[2]
  growth: 100%
[3]
  growth: 93.3%
[4]
  growth: 91.1%
[5]
  growth: 118%
[6]
  growth: 96.2%
[7]
  growth: 104%
[9]
  growth: 103%
[8]
  growth: 95%

## CCOC(=O)c1ccccc1NC(c1ccccc1)c1ccc2cccnc2c1O (stereo not given)
[1]
  growth: 50.9%
[2]
  growth: 35.2%
[3]
  growth: 21%
[4]
  growth: 37.3%
[5]
  growth: 14.4%
[6]
  growth: 15.9%
[7]
  growth: 38.4%
[9]
  growth: 9.7% (active)
[8]
  growth: 12.6%

## COc1cc(NC(=O)CCl)ccc(=O)c1
[1]
  growth: 74.3%
[2]
  growth: 71.7%
[3]
  growth: 64.3%
[4]
  growth: 35.4%
[5]
  growth: 74.7%
[6]
  growth: 31%
[7]
  growth: 85.7%
[9]
  growth: 39.7%
[8]
  growth: 50.1%
